Calls of active or inactive are those of the source. Rule for the calls: active = hit-call score of the fitted dose curve at least 0.9, where 1 is the maximum; inactive = score below 0.9.
Tests used:
[1] = read-out: Plasminogen activator inhibitor-1 (PAI1), SERPINE1 (gene 5054); experiment: BSK_hDFCGF_PAI1: BioMAP Diversity Plus: hDFCGF Assay for Plasminogen activator inhibitor-1 (PAI1) Biomarker Activity (AID 2283066); conditions: primary human foreskin fibroblasts; actives raise or lower the signal
Outline: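 PAI-1 levels, determined by ELISA, served as the endpoint in human foreskin fibroblast cultures exposed to compound for 24 h, with DMSO as baseline.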

[2] = read-out: Interferon-gamma inducible Protein 10 (IP10), CXCL10 (gene 3627); experiment: BSK_KF3CT_IP10: BioMAP Diversity Plus: KF3CT Assay for Interferon-gamma inducible Protein 10 (IP10) Biomarker Activity (AID 2283068); conditions: primary human keratinocytes with fibroblasts; actives raise or lower the signal
Outline: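 In a primary skin co-culture of keratinocytes and fibroblasts, IP-10 is quantified by ELISA at 24 h after dosing. SRB staining of parallel wells monitors overt toxicity. Curves are fitted both directions against DMSO.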

[3] = BSK_KF3CT_SRB: Viability Assessment in the BioMAP Diversity Plus: KF3CT Assay (AID 2283069); conditions: primary human keratinocytes with fibroblasts;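 note: total protein by sulforhodamine B staining as a cytotoxicity measure; fitted for both signal gain and loss against DMSO baseline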
Outline: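 Human keratinocyte and foreskin fibroblast co-culture exposed to chemical for 24 h. Total protein measured in parallel cultures by 0.1% sulforhodamine B staining after 10% TCA fixation, read at 560 nm; bidirectional fit relative to DMSO.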

[4] = read-out: Interleukin-1 alpha (IL1a), IL1A (gene 3552); experiment: BSK_KF3CT_IL1a: BioMAP Diversity Plus: KF3CT Assay for Interleukin-1 alpha (IL1a) Biomarker Activity (AID 2283070); conditions: primary human keratinocytes with fibroblasts; actives raise or lower the signal
Outline: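 Primary human keratinocyte plus foreskin fibroblast co-culture, dosed and measured at 24 h in 96-well plates. IL-1a level quantified by ELISA; bidirectional fit relative to DMSO.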

[5] = read-out: TIMP metallopeptidase inhibitor 2 (TIMP2), TIMP2 (gene 7077); experiment: BSK_KF3CT_TIMP2: BioMAP Diversity Plus: KF3CT Assay for TIMP metallopeptidase inhibitor 2 (TIMP2) Biomarker Activity (AID 2283071); conditions: primary human keratinocytes with fibroblasts; actives raise or lower the signal
Outline: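 Keratinocyte–fibroblast co-culture, 24 h exposure; TIMP-2 ELISA, DMSO-normalised bidirectional fit. Parallel SRB (0.1%, TCA-fixed, 560 nm) total-protein staining gauges cytotoxicity.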

[6] = read-out: Transforming growth factor beta 1 (TGFb1), TGFB1 (gene 7040); experiment: BSK_KF3CT_TGFb1: BioMAP Diversity Plus: KF3CT Assay for Transforming growth factor beta 1 (TGFb1) Biomarker Activity (AID 2283072); conditions: primary human keratinocytes with fibroblasts; actives raise or lower the signal
Outline: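 Signal changes in either direction, relative to DMSO, define activity here. TGF-b1 is read by ELISA from a human keratinocyte-fibroblast co-culture 24 h post-dose.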

[7] = read-out: C-C motif chemokine 2 (Homo sapiens) (UniProt P13500); experiment: BSK_KF3CT_MCP1: BioMAP Diversity Plus: KF3CT Assay for Monocyte Chemoattractant Protein 1 (MCP1/CCL2) Biomarker Activity (AID 2283073); conditions: primary human keratinocytes with fibroblasts; actives raise or lower the signal
Outline: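 Human keratinocyte–foreskin fibroblast co-culture; MCP-1 measured by ELISA 24 h after dosing. Bidirectional fit vs DMSO; cytotoxicity tracked by SRB total protein in parallel cultures.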

[8] = read-out: Matrix Metallopeptidase 9 (MMP9), MMP9 (gene 4318); experiment: BSK_KF3CT_MMP9: BioMAP Diversity Plus: KF3CT Assay for Matrix Metallopeptidase 9 (MMP9) Biomarker Activity (AID 2283074); conditions: primary human keratinocytes with fibroblasts; actives raise or lower the signal;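 for AC50: MMP9 protein level quantified by ELISA in the co-culture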
Outline: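 Human keratinocyte and foreskin fibroblast co-culture exposed to chemicals for 24 h; MMP9 biomarker measured by ELISA, bidirectional fitting relative to DMSO; cytotoxicity tracked by SRB total protein staining in parallel cultures.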

[9] = read-out: urokinase plasminogen activator (uPA), PLAU (gene 5328); experiment: BSK_KF3CT_uPA: BioMAP Diversity Plus: KF3CT Assay for urokinase plasminogen activator (uPA) Biomarker Activity (AID 2283075); conditions: primary human keratinocytes with fibroblasts; actives raise or lower the signal
Outline: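 Primary human keratinocyte/foreskin fibroblast co-culture exposed to chemical; uPA measured by ELISA at 24 h. Bidirectional fit versus DMSO, with parallel SRB total-protein staining for cytotoxicity.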

CD40, CD40 (gene 958) = experiment: BSK_LPS_CD40: BioMAP Diversity Plus: LPS Assay for CD40 Biomarker Activity (AID 2283076); conditions: primary human HUVEC with PBMC; actives raise or lower the signal
Outline: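 HUVEC plus PBMC co-culture stimulated with LPS; CD40 quantified by ELISA 24 h after compound dosing. Fitting was bidirectional relative to DMSO. SRB staining of parallel cultures flagged overt cytotoxicity.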

[10] = read-out: E-selectin (Homo sapiens) (UniProt P16581); experiment: BSK_LPS_Eselectin: BioMAP Diversity Plus: LPS Assay for Eselectin Biomarker Activity (AID 2283077); conditions: primary human HUVEC with PBMC; actives raise or lower the signal
Outline: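 Human umbilical vein endothelial cells co-cultured with PBMC under LPS stimulation; cell-surface E-selectin measured by ELISA 24 h after dosing. Change in either direction versus DMSO, with SRB total-protein staining in parallel cultures for cytotoxicity.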

[11] = read-out: Interleukin-8 (IL8), CXCL8 (gene 3576); experiment: BSK_LPS_IL8: BioMAP Diversity Plus: LPS Assay for Interleukin-8 (IL8) Biomarker Activity (AID 2283078); conditions: primary human HUVEC with PBMC; actives raise or lower the signal
Outline: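 Human umbilical vein endothelial cells co-cultured with PBMC, LPS-stimulated, exposed to compound for 24 h. IL-8 quantified by ELISA; fitted in both directions against DMSO, with SRB total-protein staining of parallel cultures for cytotoxicity.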

[12] = BSK_LPS_SRB: Viability Assessment in the BioMAP Diversity Plus: LPS Assay (AID 2283079); conditions: primary human HUVEC with PBMC;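 note: total protein by sulforhodamine B absorbance as a cytotoxicity measure; measured one day after compound addition; fitted in both directions against DMSO so loss or gain of signal counts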
Outline: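 Co-culture of human umbilical vein endothelial cells and PBMC, read 24 h after dosing. Total protein by 0.1% SRB staining after 10% TCA fixation, absorbance at 560 nm; bidirectional fit against DMSO.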

[13] = read-out: Interleukin-1 alpha (IL1a), IL1A (gene 3552); experiment: BSK_LPS_IL1a: BioMAP Diversity Plus: LPS Assay for Interleukin-1 alpha (IL1a) Biomarker Activity (AID 2283080); conditions: primary human HUVEC with PBMC; actives raise or lower the signal
Outline: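 Human umbilical vein endothelial cells co-cultured with PBMC and stimulated with LPS; IL-1a measured by ELISA 24 h after dosing. Bidirectional fitting against DMSO; cytotoxicity checked by SRB staining in parallel cultures.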

[14] = read-out: Monocyte Chemoattractant Protein-1 (MCP1), CCL2 (gene 6347); experiment: BSK_LPS_MCP1: BioMAP Diversity Plus: LPS Assay for Monocyte Chemoattractant Protein-1 (MCP1) Biomarker Activity (AID 2283081); conditions: primary human HUVEC with PBMC; actives raise or lower the signal
Outline: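 Human umbilical vein endothelial cells co-cultured with PBMC, LPS-stimulated; secreted MCP-1 measured by ELISA 24 h after compound addition. Bidirectional curve fitting against DMSO baseline; SRB total-protein staining in parallel cultures for cytotoxicity.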

[15] = BSK_LPS_PGE2: BioMAP Diversity Plus: LPS Assay for Prostaglandin E2 (PGE2) Biomarker Activity (AID 2283082); conditions: primary human HUVEC with PBMC; actives raise or lower the signal;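 for AC50: secreted prostaglandin E2 measured by ELISA in LPS-stimulated co-culture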
Outline: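 Endpoint derived from bidirectional curve fitting versus DMSO of ELISA-measured PGE2 in LPS-stimulated human primary vascular co-culture (HUVEC with PBMC) harvested at 24 h.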

[16] = read-out: Macrophage colony-stimulating factor (MCSF), CSF1 (gene 1435); experiment: BSK_LPS_MCSF: BioMAP Diversity Plus: LPS Assay for Macrophage colony-stimulating factor (MCSF) Biomarker Activity (AID 2283083); conditions: primary human HUVEC with PBMC; actives raise or lower the signal
Outline: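 HUVEC–PBMC co-culture, M-CSF measured by ELISA 24 h after chemical dosing. Fitted in both directions relative to DMSO as negative control; overt cytotoxicity assessed by SRB total-protein staining in parallel cultures.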

[17] = read-out: Tissue Factor, F3 (gene 2152); experiment: BSK_LPS_TissueFactor: BioMAP Diversity Plus: LPS Assay for Tissue Factor Biomarker Activity (AID 2283084); conditions: primary human HUVEC with PBMC; actives raise or lower the signal
Outline: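 Human umbilical vein endothelial cells co-cultured with PBMC were dosed with compound. Cell-surface CD142 was measured by ELISA 24 h later. Activity was fitted bidirectionally against DMSO, with SRB total-protein staining in parallel cultures for cytotoxicity.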

[18] = read-out: Tumor necrosis factor (Homo sapiens) (UniProt P01375); experiment: BSK_LPS_TNFa: BioMAP Diversity Plus: LPS Assay for Tumour Necrosis Factor alpha (TNFa) Biomarker Activity (AID 2283085); conditions: primary human HUVEC with PBMC; actives raise or lower the signal
Outline: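 Primary human vascular co-culture of HUVEC and PBMC; TNFa ELISA 24 h after treatment, analysed as increase or decrease relative to DMSO control.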

[19] = read-out: Intercellular Adhesion Molecule 1 (ICAM1), ICAM1 (gene 3383); experiment: BSK_KF3CT_ICAM1: BioMAP Diversity Plus: KF3CT Assay for Intercellular Adhesion Molecule 1 (ICAM1) Biomarker Activity (AID 2283067); conditions: primary human keratinocytes with fibroblasts; actives raise or lower the signal
Outline: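 Human keratinocyte–foreskin fibroblast co-culture was treated for 24 h. Cell-surface ICAM-1 was quantified by ELISA, fitted bidirectionally relative to DMSO. Cytotoxicity was checked in parallel cultures by SRB total-protein staining.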

Measured: AC50

Sequence of Tumor necrosis factor (Homo sapiens) (P01375 whole entry, looked up): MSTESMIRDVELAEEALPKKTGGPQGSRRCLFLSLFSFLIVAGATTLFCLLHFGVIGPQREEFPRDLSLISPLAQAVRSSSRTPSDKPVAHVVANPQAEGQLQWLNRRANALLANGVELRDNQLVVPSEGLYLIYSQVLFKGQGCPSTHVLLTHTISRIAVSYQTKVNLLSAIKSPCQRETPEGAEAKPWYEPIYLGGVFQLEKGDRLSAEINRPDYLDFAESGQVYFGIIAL
Sequence of E-selectin (Homo sapiens) (P16581 whole entry, looked up): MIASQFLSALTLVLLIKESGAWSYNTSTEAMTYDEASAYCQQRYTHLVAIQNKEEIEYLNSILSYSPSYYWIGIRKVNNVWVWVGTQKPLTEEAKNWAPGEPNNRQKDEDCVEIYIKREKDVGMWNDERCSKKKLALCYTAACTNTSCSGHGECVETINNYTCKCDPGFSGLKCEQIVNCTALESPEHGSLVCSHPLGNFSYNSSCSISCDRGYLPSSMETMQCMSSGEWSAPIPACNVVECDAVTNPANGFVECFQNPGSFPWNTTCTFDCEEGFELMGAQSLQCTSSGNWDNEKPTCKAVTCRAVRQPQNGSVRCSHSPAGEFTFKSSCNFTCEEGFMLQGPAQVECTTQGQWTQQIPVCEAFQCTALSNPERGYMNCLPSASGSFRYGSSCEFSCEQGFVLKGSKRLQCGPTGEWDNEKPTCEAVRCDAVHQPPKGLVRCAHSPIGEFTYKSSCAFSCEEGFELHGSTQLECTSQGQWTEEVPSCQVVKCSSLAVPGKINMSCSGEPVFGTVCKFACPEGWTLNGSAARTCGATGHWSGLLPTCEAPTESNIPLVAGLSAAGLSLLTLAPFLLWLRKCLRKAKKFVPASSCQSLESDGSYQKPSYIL

CNCc1ccc(NC(=O)c2c[nH]c3c2C(=O)CCC3)cc1
not listed: [19]
inactive: all other assays above

Cn1c(=O)c2c(ncn2C)n(C)c1=O
not listed: [11]
inactive: all other assays above

On1ccccc1=S
inactive: [11] | [14] | [16] | [17] | [18]
active: [1] 1.7 µM | [19] 10.4 µM | [2] 10.3 µM | [3] 6.33 µM | [4] 10.2 µM | [5] 11.6 µM | [6] 9.8 µM | [8] 8.53 µM | [9] 11 µM | CD40, CD40 (gene 958) 19.8 µM | [10] 31.2 µM | [12] 26.2 µM | [15] 31.1 µM

C=CC(=C)CCC=C(C)C
not listed: [11] | [13]
inactive: all other assays above

CC(=O)OCCC(C)C
not listed: [13] | [15]
inactive: all other assays above

Cc1ccc(N)cc1O
not listed: [11] | [15]
inactive: all other assays above

— PubChem BioAssay (EPA / NIEHS)
